PubChem BioAssay (NCI)
The panel holds about 83,000 compounds, 20% with a hit somewhere; the sample as a whole holds those more often.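 96-well plates, one dose, 48 hours. Percent growth reported; active if below 10.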 Unmarked numbers belong to inactive results. Active and inactive are the calls of the source.

What was measured:
Assay in all cases: NCI-60 one-dose screen, 48 h (100 = growth as untreated, 0 = no growth, -100 = all killed)
Details in all cases: 10 µM unless noted
NCI-H23 lung = tested on: NCI-H23 lung
NCI-H226 lung = tested on: NCI-H226 lung
NCI-H322M lung = tested on: NCI-H322M lung
HOP-62 NSCLC = tested on: HOP-62 NSCLC
NCI-H460 lung = tested on: NCI-H460 lung
HOP-92 NSCLC = tested on: HOP-92 NSCLC
NCI-H522 lung = tested on: NCI-H522 lung
A549/ATCC NSCLC = tested on: A549/ATCC NSCLC
786-0 renal = tested on: 786-0 renal
COLO 205 colon = tested on: COLO 205 colon
DU-145 prostate = tested on: DU-145 prostate
K-562 leukemia = tested on: K-562 leukemia
MALME-3M melanoma = tested on: MALME-3M melanoma
MDA-MB-231 breast = tested on: MDA-MB-231 breast
RXF 393 renal = tested on: RXF 393 renal
SF-268 CNS = tested on: SF-268 CNS
SF-295 CNS = tested on: SF-295 CNS
SF-539 CNS = tested on: SF-539 CNS
UACC-257 melanoma = tested on: UACC-257 melanoma
M14 melanoma = tested on: M14 melanoma

SMILES	growth (NCI-H23 lung)	growth (NCI-H226 lung)	growth (NCI-H322M lung)	growth (HOP-62 NSCLC)	growth (NCI-H460 lung)	growth (HOP-92 NSCLC)	growth (NCI-H522 lung)	growth (A549/ATCC NSCLC)	growth (786-0 renal)	growth (COLO 205 colon)	growth (DU-145 prostate)	growth (K-562 leukemia)	growth (MALME-3M melanoma)	growth (MDA-MB-231 breast)	growth (RXF 393 renal)	growth (SF-268 CNS)	growth (SF-295 CNS)	growth (SF-539 CNS)	growth (UACC-257 melanoma)	growth (M14 melanoma)
Cc1cnc(C(=O)NNc2nc3sc4c(c3c(=O)n2C)C(C)CCC4)cn1 (stereo not given)	5.46% (active)	-1.53% (active)	9.91% (active)	-39.1% (active)	4.18% (active)	-9.03% (active)	-9.87% (active)	-5.22% (active)	0.305% (active)	0.0868% (active)	7.49% (active)	6.51% (active)	-22.3% (active)	-3.01% (active)	-12.6% (active)	5.92% (active)	8.03% (active)	-21.1% (active)	-11.3% (active)	-15.7% (active)
CC1=C(C(=O)OC(C)C)C(c2ccc3c(c2)OCO3)NC(=S)N1 (stereo not given)	99.2%	84.1%	108%	119%	110%	96.6%	86.4%	104%	104%	123%	109%	107%	95.9%	101%	106%	103%	95.8%	98.9%	100%	99%
N=C(N)c1ccc(-c2ccc(-c3ccc(Cl)cc3)s2)nc1	62.8%	84.5%	-30.3% (active)	36%	-90.2% (active)	65.1%	-52.5% (active)	-30.8% (active)	71.3%	-71.8% (active)	-94.8% (active)	-45.1% (active)	87.3%	-47% (active)	60.1%	57.6%	27.1%	-55.2% (active)	82.3%	17.9%
Cn1c(-c2ccc(Br)cc2)c(O)c(=O)c2c(F)cccc21	48.4%	62.9%	53.5%	34%	20.5%	137%	54%	45.9%	42.7%	7.68% (active)	54.4%	100%	55.2%	54.5%	66.1%	47%	48.4%	57.4%	71.4%	50.6%
Cc1ccc(-n2c(=S)[nH]c3sc4c(c3c2=O)CCC(=O)C4)cc1	68.7%	83.4%	89.5%	63.6%	17.2%	57%	10.2%	51.8%	29.5%	81.6%	37.8%	17%	50.9%	54.6%	23.8%	48.2%	47.9%	11.8%	54.5%	25.9%
C[C@H](NC(=O)[C@@H](C)N)[C@H](Oc1ccc2c(cnn2-c2ccc(F)cc2)c1)c1ccc2c(c1)OCCO2	83.7%	83.9%	75.5%	50.6%	0.905% (active)	-4.6% (active)	24.8%	39.3%	56.7%	-3.17% (active)	55.4%	-3.32% (active)	-24.7% (active)	42.5%	62%	42.5%	77%	74%	63.9%	-69.6% (active)
O=C(Nc1cccc([N+](=O)[O-])c1)c1cc2ccccc2cc1O	-0.282% (active)	1.25% (active)	14.8%	0.534% (active)	3.41% (active)	-9.02% (active)	-3.91% (active)	11.1%	8.07% (active)	-66.1% (active)	10.6%	-9.38% (active)	-23.3% (active)	-43% (active)	5.31% (active)	18.3%	-9.62% (active)	4.44% (active)	-10.1% (active)	19%
COc1ccc(/C=C2\C(=O)N=C3N2NC(c2cc(Br)ccc2O)C=C(C)N3c2ccccc2)cc1 (stereo not given)	94.7%	85.1%	97.3%	108%	104%	93.6%	95.1%	96%	101%	115%	104%	97.3%	92.2%	92.8%	97.7%	100%	101%	99.9%	96.7%	98.8%
CC/C(=C(/c1ccc(Cl)cc1)c1ccc(OCCN2CCCC2)cc1)c1ccc(OC)cc1	52.9%	89%	79.7%	92.6%	37.6%	67%	82.7%	61.9%	71.9%	64.7%	86.3%	5% (active)	79.8%	80.2%	67%	87.1%	66%	82.6%	74.8%	50.3%
COc1ccccc1Nc1nc2c(s1)C1=CC[C@H]3[C@@H]4CC[C@H]([C@H](C)CCCC(C)C)[C@@]4(C)CC[C@@H]3[C@@]1(C)CC2	93.3%	103%	101%	95.9%	108%	90.8%	106%	103%	114%	106%	103%	102%	101%	103%	117%	102%	108%	104%	110%	101%
CCOC(=O)c1c2c(n3ccc(C)cc13)C(=O)c1ccccc1C2=O	85.5%	98.1%	77%	106%	58.7%	87.8%	70.5%	62.5%	97.3%	108%	102%	75.7%	103%	90.2%	95.6%	96.3%	98.5%	102%	78.2%	84.6%
Cc1cc(Cl)ccc1Nc1nc(C(F)(F)F)ccc1C(=O)N/N=C/c1ccc([N+](=O)[O-])cc1	-1.74% (active)	6.08% (active)	-18.6% (active)	-33.6% (active)	-34.3% (active)	-31.6% (active)	-13.3% (active)	-15.3% (active)	-61.2% (active)	-65.6% (active)	5.82% (active)	-1.48% (active)	-13.5% (active)	-51.5% (active)	5.4% (active)	13.8%	-56.4% (active)	3.77% (active)	-13.1% (active)	26.9%
COc1cc2c(c(OC)c1OC)C(=O)CC(c1cccc(NC(=O)c3ccc(Br)cc3)c1)O2 (stereo not given)	51.2%	49.2%	72.5%	47.2%	57%	25.7%	9.27% (active)	48.6%	78.1%	55.5%	58.7%	5.9% (active)	46.6%	37.3%	66.3%	57.6%	41.8%	79.1%	53.1%	20%
Oc1ccc(CN2CCC(N3CCCCC3)CC2)c2cccnc12	19%	69.8%	31.3%	5.32% (active)	9.43% (active)	-11.8% (active)	-1.28% (active)	17.4%	48.2%	112%	37.9%	15.8%	9.88% (active)	15.2%	29.6%	38.9%	38.4%	22%	21%	30.3%
C=C1C(=O)O[C@H]2[C@H]1CC/C(COC(=O)NCc1cc[nH]c1)=C\CC[C@@]1(C)O[C@@H]21	85.8%	68.5%	89.5%	87.3%	68.5%	37.2%	-8.14% (active)	86.7%	49.5%	31.2%	12.4%	16.6%	84.2%	35.4%	31.1%	64.9%	83.5%	50.8%	59.1%	32.7%
COc1ccc2cc(C(=O)c3coc4ccc(O)cc34)ccc2c1	96%	104%	95.8%	94.9%	105%	95.4%	72.9%	92.8%	94.1%	101%	99.6%	81.6%	92.1%	95%	115%	90.1%	105%	93.7%	103%	108%
COc1ccc(OC)c(C(=O)/C=C/c2cc3c(c(OC)c2OC)OCO3)c1	57.8%	92%	71.1%	101%	50.1%	62.2%	74.3%	62.7%	100%	95.8%	41.7%	29.7%	80.9%	83.2%	63.9%	63.2%	84.1%	87.6%	72.5%	78.6%
O=C1c2cccnc2C(=O)c2c1c(C(=O)NCCCN1CCCCC1)c1ccccn21	-36.1% (active)	-39.8% (active)	-35.9% (active)	-37.5% (active)	-69.9% (active)	-30.5% (active)	-51% (active)	-42.9% (active)	5.99% (active)	-82.2% (active)	-94.4% (active)	-25.4% (active)	-92.6% (active)	-3.12% (active)	-39.5% (active)	-13% (active)	-13.6% (active)	-61.2% (active)	-82.8% (active)	-88.1% (active)
COc1ccc(-c2nnc(-c3ccc4c(c3)nc(-c3ccncc3)n4C3CCCCC3)o2)cc1	72.8%	63.6%	82%	67.7%	73.7%	44.8%	61.4%	59.2%	66.3%	59.2%	68.5%	43.3%	82%	63.8%	69.7%	66.7%	67.7%	70.3%	77.6%	70.5%
Cc1cc2c(O)c(-c3cccc(Cl)c3)c3sc(=O)oc3c2cc1C	12%	42.9%	59.8%	76.7%	24.9%	-31.3% (active)	12.7%	69.1%	78.8%	115%	48.1%	17.2%	58.4%	53.9%	63.5%	48.7%	66%	54.3%	39.6%	51.9%
CC1(C)CCC(S(=O)(=O)c2ccc3c(c2)/C(=N\O)c2cc(S(=O)(=O)N4CCC(O)(c5cccc(C(F)(F)F)c5)CC4)ccc2-3)CC1	-48.7% (active)	-55.9% (active)	-38.5% (active)	-92.1% (active)	-84.5% (active)	-36% (active)	-81.4% (active)	-83.9% (active)	-87.3% (active)	-90% (active)	-83.8% (active)	-70.2% (active)	-79% (active)	-68.7% (active)	-85.4% (active)	-71.2% (active)	-64.8% (active)	-82.1% (active)	-69.9% (active)	-74.8% (active)
N#Cc1c(-c2ccccc2)cc(-c2ccccc2)n(CCCCCC(=O)Nc2ccccc2N)c1=O	81.2%	69.9%	81.5%	82.3%	50.9%	51.9%	55.8%	71.2%	57.6%	84%	72.6%	46.3%	76.8%	64.1%	39%	64.3%	95.9%	72.9%	78.6%	80.1%
COc1cc(CNC(=O)CCCC/C=C/C(C)C)ccc1OCc1nnc(Nc2ccc([N+](=O)[O-])cc2)o1	54.9%	62.1%	57.6%	67.6%	33.5%	-2.56% (active)	73%	49%	22.2%	70.9%	62%	59.6%	69.6%	67.1%	54.1%	79.7%	64.9%	70.2%	77.6%	66.4%
CCn1c(=S)[nH]c2c(=O)n(C)c(=O)n(C)c21	105%	105%	95%	109%	123%	89.8%	90.3%	96.3%	97.1%	116%	111%	105%	99.6%	115%	106%	114%	104%	95.3%	92%	95.5%
N#CC1=C(N)Oc2c(sc3c(Br)cccc23)C1c1ccc(F)cc1 (stereo not given)	31.1%	36.6%	41.3%	26.3%	9.57% (active)	41%	-6.79% (active)	24.1%	12.2%	-35.7% (active)	24.1%	9.02% (active)	49.4%	16.9%	-2.88% (active)	25.5%	5.32% (active)	-27.1% (active)	74.1%	9.58% (active)
O=C(OCc1ccc2cccc(O)c2n1)N1CCN(C(=O)c2cc3cc(F)ccc3[nH]2)CC1	-22.8% (active)	56.9%	60%	-29.7% (active)	-47.6% (active)	-75.9% (active)	-63.2% (active)	-56.2% (active)	-87.1% (active)	-77.4% (active)	-83.9% (active)	1.96% (active)	-93.2% (active)	-81.6% (active)	-93.1% (active)	-73.4% (active)	54.7%	-98.3% (active)	-41.4% (active)	-77.7% (active)
Cc1nnc(NC(=O)c2nc(S(=O)(=O)Cc3ccc(F)cc3)ncc2Cl)s1	90.5%	98.7%	93.8%	86.1%	105%	-85.7% (active)	-67.3% (active)	79.3%	48.3%	-18.8% (active)	88.2%	-23.8% (active)	-12.9% (active)	66%	87.3%	90.5%	99.5%	83.8%	40.6%	83.8%
CC1(c2ccccc2O)NN=C(/N=C/c2cccc([N+](=O)[O-])c2)N1C(Cc1c[nH]c2ccccc12)C(=O)O (stereo not given)	80.3%	82.1%	97.6%	65.8%	102%	81.2%	70.2%	103%	99.5%	84%	114%	89.8%	94.1%	80.5%	90.9%	95.7%	107%	99.4%	90.6%	92%
